According to PubChem BioAssay AID1946 (Johns Hopkins Ion Channel Center, 2009):
In all, about 2,400 compounds went through this assay and about 180 (7.5%) were called active. This is one part of a sample in which actives are shown more often than they occur. Unmarked numbers belong to inactive results.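 Rule for the calls: active = readout below zero, meaning a drop past 3 SD under the dofetilide-free negative control mean; inactive = the rest.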

Molecular target: Potassium voltage-gated channel subfamily KQT member 2 (Rattus norvegicus) (UniProt O88943)
Assay: rat KCNQ2 channel inhibition by compounds alone, confirmation, counter-screen for hERG block protector project, cell-based, CHO, FluxOR thallium flux (AID 1946)
Details: CHO-KCNQ2 cells, FluxOR thallium flux fluorescence; at 10 µM; stronger effect = lower value; zero marks the 3-SD hit cutoff

Potassium voltage-gated channel subfamily KQT member 2 (Rattus norvegicus), sequence (O88943 whole entry, looked up): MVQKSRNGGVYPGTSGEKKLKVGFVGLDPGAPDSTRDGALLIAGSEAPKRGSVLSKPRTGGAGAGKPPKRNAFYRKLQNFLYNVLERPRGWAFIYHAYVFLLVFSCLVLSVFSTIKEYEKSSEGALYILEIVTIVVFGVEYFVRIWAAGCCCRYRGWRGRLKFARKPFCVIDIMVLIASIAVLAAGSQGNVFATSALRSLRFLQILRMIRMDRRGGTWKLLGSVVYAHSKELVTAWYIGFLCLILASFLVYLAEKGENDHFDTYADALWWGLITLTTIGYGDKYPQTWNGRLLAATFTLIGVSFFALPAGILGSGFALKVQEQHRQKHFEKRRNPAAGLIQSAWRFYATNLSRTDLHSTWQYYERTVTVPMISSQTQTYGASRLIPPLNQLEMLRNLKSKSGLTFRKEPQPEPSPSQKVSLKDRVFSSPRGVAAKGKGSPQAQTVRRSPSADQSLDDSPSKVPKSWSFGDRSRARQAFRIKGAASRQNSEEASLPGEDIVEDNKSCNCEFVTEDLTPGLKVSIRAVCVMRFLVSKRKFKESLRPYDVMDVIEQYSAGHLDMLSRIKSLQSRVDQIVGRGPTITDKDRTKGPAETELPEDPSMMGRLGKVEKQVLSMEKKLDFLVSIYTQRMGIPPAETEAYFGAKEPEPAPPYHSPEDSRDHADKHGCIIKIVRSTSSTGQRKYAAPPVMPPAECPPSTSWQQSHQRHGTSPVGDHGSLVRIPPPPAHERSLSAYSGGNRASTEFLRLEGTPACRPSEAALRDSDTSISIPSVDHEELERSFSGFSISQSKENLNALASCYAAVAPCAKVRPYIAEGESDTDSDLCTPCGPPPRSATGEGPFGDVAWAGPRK

**Q.** Which activity change vs negative control does the source give for `CC1CN(C(=S)NC(=O)c2ccc(Cl)cc2)CC(C)O1` (centres undefined) here?
**A.** 28.2%

**Q.** `COCCCn1c(=S)[nH]c2c(sc3ccccc32)c1=O` was tested. Which activity change vs negative control did it give?
**A.** 12.3%

**Q.** With `O=c1ccc(N=Nc2ccccc2)ccc1O` as the compound, how does the activity change vs negative control read?
**A.** 109%

**Q.** `O=C(NC(=S)Nc1ccccc1Cl)c1ccco1` was tested. Which activity change vs negative control did it give?
**A.** 32.3%

**Q.** How did the activity change vs negative control turn out when `CC(C)Oc1cccc(C(=O)N2CCCC2)c1` was run?
**A.** 9.7%

**Q.** Which activity change vs negative control does the source give for `COc1ccc(CCNC(=O)C(=O)Nc2ccc3c(c2)OCO3)cc1OC` here?
**A.** 8.8%

**Q.** `CCOc1ccc(N(CC)C(=O)COc2cc(=O)n(C)c3ccccc23)cc1` was tested. Which activity change vs negative control did it give?
**A.** -3.3% (active)

**Q.** Which activity change vs negative control does the source give for `COc1ccc(-n2c(SCC#N)nnc2-c2cccnc2)cc1` here?
**A.** -1.2% (active)

**Q.** For `C=CCn1c(=S)[nH]c2scc(-c3cccs3)c2c1=O`, which activity change vs negative control is on record?
**A.** 121%

**Q.** Which activity change vs negative control does the source give for `COc1ccccc1C(=O)Nc1ccc(C(=O)N2CCCC2)cc1` here?
**A.** 14.7%

**Q.** How did the activity change vs negative control turn out when `CON/C=N/C(=S)Nc1ncc(C(F)(F)F)cc1Cl` was run?
**A.** 51.1%

**Q.** `O=C(CN1C(=O)S/C(=C\c2cc(Cl)c(O)c(Cl)c2)C1=O)Nc1ccccc1` was tested. Which activity change vs negative control did it give?
**A.** -7.3% (active)

**Q.** With `CC1c2nc3ccccc3n2C(CC(=O)NCCCN2CCOCC2)C(=O)N1Cc1ccccc1` (centres undefined) as the compound, how does the activity change vs negative control read?
**A.** 12%

**Q.** With `CC(C)(C)c1cc(C(=O)NNC(=O)c2ccc(Cl)cc2)no1` as the compound, how does the activity change vs negative control read?
**A.** 53.5%

**Q.** With `Cc1cccc(NC(=O)CN2C(=O)S/C(=C\c3cccn3-c3cccc(C(=O)O)c3)C2=O)c1` as the compound, how does the activity change vs negative control read?
**A.** 5.2%

**Q.** `CCCCCC/C(C)=C1/SC(=S)NC1=O` was tested. Which activity change vs negative control did it give?
**A.** 94.1%

**Q.** Which activity change vs negative control does the source give for `CCN(CC)C(=S)NC(=O)c1ccc(OC)c(Br)c1` here?
**A.** 16.8%

**Q.** `O=C(CSc1ncnc2c1cnn2-c1ccc(Cl)cc1)NCc1ccc2c(c1)OCO2` was tested. Which activity change vs negative control did it give?
**A.** 12%

**Q.** How did the activity change vs negative control turn out when `CCOC(=O)C1=C(N)Oc2cc(O)ccc2C1c1cccnc1` (centres undefined) was run?
**A.** -1.7% (active)

**Q.** With `Cn1cnnc1SCC(=O)NCc1ccccc1` as the compound, how does the activity change vs negative control read?
**A.** -1.1% (active)

**Q.** How did the activity change vs negative control turn out when `COc1ccc(NC(=O)CC23CC4CC(CC(C4)C2)C3)cn1` was run?
**A.** 73.9%

**Q.** For `NC(=O)CSc1nc2ccccc2c(=O)n1CCc1ccccc1`, which activity change vs negative control is on record?
**A.** 7.8%

**Q.** Which activity change vs negative control does the source give for `O=c1cc(-c2c(F)c(F)c(F)c(F)c2F)oc2ccccc12` here?
**A.** 41.6%

**Q.** How did the activity change vs negative control turn out when `COc1cc(OC)cc(C(=O)NC(=S)N(Cc2ccccc2)C(C)C)c1` was run?
**A.** 45.9%

**Q.** For `CCOC(=O)NC(=S)Nc1ccc(C(C)(C)C)cc1`, which activity change vs negative control is on record?
**A.** 30.4%

**Q.** How did the activity change vs negative control turn out when `CCCCOc1ccc(-c2c(C#N)c(N)[nH]c(=S)c2C#N)cc1` was run?
**A.** 21.3%

**Q.** `Cc1ccc(NC(=S)NC(=O)c2ccc(-c3ccccc3)cc2)cc1` was tested. Which activity change vs negative control did it give?
**A.** 10.9%

**Q.** With `O=[N+]([O-])c1ccc(S(=O)(=O)Nc2ccc(S(=O)(=O)N3CCCC3)cc2)cc1` as the compound, how does the activity change vs negative control read?
**A.** -0.3% (active)

**Q.** How did the activity change vs negative control turn out when `Oc1ccc(N2CCN(C(c3cccnc3)c3nnnn3Cc3ccccc3)CC2)cc1` (centres undefined) was run?
**A.** 19.3%

**Q.** `COc1ccccc1NC(=S)NC(=O)c1ccc(-c2ccc(Cl)cc2)o1` was tested. Which activity change vs negative control did it give?
**A.** 16.7%

**Q.** For `CCSc1nc(=S)cc(C)[nH]1`, which activity change vs negative control is on record?
**A.** 78.1%

**Q.** With `Cc1ccc(C(=O)Nc2nc(=O)n(C)s2)cc1` as the compound, how does the activity change vs negative control read?
**A.** 15.9%

**Q.** `Cc1ccc(CNC(=O)c2ccc(CNc3c(N4CCCC4)c(=O)c3=O)cc2)cc1` was tested. Which activity change vs negative control did it give?
**A.** -1.7% (active)

**Q.** For `COc1ccc(N(CC(=O)NCc2cccnc2)S(=O)(=O)c2ccccc2[N+](=O)[O-])c(OC)c1`, which activity change vs negative control is on record?
**A.** 4.1%

**Q.** Which activity change vs negative control does the source give for `Cc1cccc(C(=O)NC(=S)N(C)C2CCCCC2)c1` here?
**A.** 46.3%

**Q.** Which activity change vs negative control does the source give for `CCCCn1c(N)c(C(=S)NC(=O)CC(C)(C)C)c(=O)n(C)c1=O` here?
**A.** 40.5%

**Q.** With `CCOC(=O)/C(C)=N/NC(=O)c1ccc([N+](=O)[O-])cc1` as the compound, how does the activity change vs negative control read?
**A.** 40.5%

**Q.** For `Oc1c(Br)cc(Br)cc1CNc1cccc2cccnc12`, which activity change vs negative control is on record?
**A.** -1.8% (active)

**Q.** Which activity change vs negative control does the source give for `COc1ccccc1CC(=O)Nc1ccc(OC)c(OC)c1` here?
**A.** 9.2%

**Q.** For `CC1=NN(c2ccccc2)C(=O)C1C(=O)c1ccc(Cl)cc1` (centres undefined), which activity change vs negative control is on record?
**A.** 28.9%

**Q.** `CCOC(=O)c1cnn(-c2nc(SC)nc3sc4c(c23)CCCC4)c1N` was tested. Which activity change vs negative control did it give?
**A.** 5.9%

**Q.** How did the activity change vs negative control turn out when `O=C(NNc1nc2c(F)cccc2s1)c1cc(=O)c2ccccc2o1` was run?
**A.** 4.5%

**Q.** How did the activity change vs negative control turn out when `COc1cccc(OC)c1C(=O)NC(=S)N1CCN(c2ccc(C(F)(F)F)cc2[N+](=O)[O-])CC1` was run?
**A.** -6% (active)

**Q.** `COc1ccc2c(c1)O[C@@H](c1cccc(C(F)(F)F)c1)[C@H](OC(=O)NCCc1ccc(OC)c(OC)c1)C2=O` was tested. Which activity change vs negative control did it give?
**A.** 20.4%

**Q.** How did the activity change vs negative control turn out when `O=C1NC(=S)S/C1=C\c1ccc2ccccc2c1` was run?
**A.** 75.1%

**Q.** Which activity change vs negative control does the source give for `c1ccc(CCCNc2ncnc3nc[nH]c23)cc1` here?
**A.** 61.8%

**Q.** With `S=c1[nH]nc(-c2cccs2)n1/N=C/c1c(Cl)cccc1Cl` as the compound, how does the activity change vs negative control read?
**A.** 42.5%

**Q.** `O=C(COc1ccc(Cl)cc1)N1CCN(Cc2ccc3c(c2)OCO3)CC1` was tested. Which activity change vs negative control did it give?
**A.** 22.9%

**Q.** `Oc1c(Br)cc(Br)cc1C=Nc1cccc2ncccc12` was tested. Which activity change vs negative control did it give?
**A.** 52.3%

**Q.** With `CCOC(=O)Cc1csc(NC(=S)NC(=O)c2ccccc2Br)n1` as the compound, how does the activity change vs negative control read?
**A.** 38.6%

**Q.** Which activity change vs negative control does the source give for `CCC1CCCCN1C(=S)NC(=O)c1cccc([N+](=O)[O-])c1` (centres undefined) here?
**A.** 55.4%

**Q.** Which activity change vs negative control does the source give for `Cn1cc(CCC(=O)N2CCCC(Nc3ccc(F)cc3)C2)cn1` (centres undefined) here?
**A.** -2% (active)

**Q.** `CCC(=O)Nc1nnc(-c2ccccn2)o1` was tested. Which activity change vs negative control did it give?
**A.** -0.7% (active)

**Q.** For `COc1cccc(C(=O)NNC(=O)C(=O)Nc2ccc(C)c(Cl)c2)c1`, which activity change vs negative control is on record?
**A.** 98.2%

**Q.** Which activity change vs negative control does the source give for `COc1ccc(C(=O)CC(=O)C(=O)Nc2ccccc2OC)cc1` here?
**A.** 19.3%

**Q.** Which activity change vs negative control does the source give for `CCOc1ccc(-n2cnc3sc(C)c(C)c3c2=O)cc1` here?
**A.** 3%

**Q.** With `CN1CCN(S(=O)(=O)c2cccc(S(=O)(=O)c3ccc(Cl)cc3)c2)CC1` as the compound, how does the activity change vs negative control read?
**A.** 13.6%

**Q.** For `CC(OC(=O)c1cc2c(s1)CCCCC2)C(=O)NC(N)=O` (centres undefined), which activity change vs negative control is on record?
**A.** -1.8% (active)

**Q.** For `CCc1ccc(C(C)NC(=O)C2CCCC2)cc1` (centres undefined), which activity change vs negative control is on record?
**A.** 42.6%

**Q.** Which activity change vs negative control does the source give for `Cn1c(O)c(N=Nc2nc(-c3ccccc3)cs2)c2ccccc21` here?
**A.** 90.8%

**Q.** Which activity change vs negative control does the source give for `O=C(CCc1ccccc1)Nc1nnc(-c2ccccn2)o1` here?
**A.** -2.9% (active)

**Q.** How did the activity change vs negative control turn out when `O=c1c2cc(Cl)ccc2nc(-c2ccc([N+](=O)[O-])cc2)n1O` was run?
**A.** 54.4%

**Q.** `COc1cccc2sc(Nc3nnc(-c4ccc(F)cc4)o3)nc12` was tested. Which activity change vs negative control did it give?
**A.** 69.1%

**Q.** Which activity change vs negative control does the source give for `COc1ccccc1C(=O)NNC(=O)C(=O)Nc1cccc(Cl)c1C` here?
**A.** 160%
